Whole data set: some 25,000 sequences, median “ln(normalized median fluorescence intensity)” near 9.3, cut for the highest 2% near 10. Many of the other results were omitted from the sample, so the highest values are more common in it than they were.

For the experiment, the system named is PF3D7_0420300 AP2 domain 1 (GST-tagged). Description: gcPBM binding intensity (ln(normalized median fluorescence intensity)); higher = stronger DNA binding. The gist of the method: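 GST-fused DNA-binding domains of P. falciparum, expressed in E. coli, were applied at about 25 μg on average for 1 h to an Agilent 4 × 180k array of primer-extended double-stranded 36-bp intergenic genomic probes and negative controls. Binding intensity is the highest Masliner-normalised natural-log median intensity across replicate spots of either probe orientation, measured with Alexa488 anti-GST antibody and a 488 nm scan.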
On to AGGATAAAAGTTATGGTGCATTAACCTATTTAAATA, for which the “gcPBM binding intensity (ln)” value was determined as 9.14.

In the case of “CTTATTATTATATGGGTGCTCATATTTTTCTTTTTT [GTGCAC_site9723]”, the “gcPBM binding intensity (ln)” value amounted to 9.4.

In the case of “ACCATATAAATAAACACACACACACCCATATATATA [CACACA_site2321]”, the “gcPBM binding intensity (ln)” value turned out to be 10.2.

Consider “TTTAAAGTTTTATACACACACCAAAGTTATTCTAAT [CACACA_site6432]”, for which the “gcPBM binding intensity (ln)” value was 9.56.

For the sequence “AATTAAAAAAAATACACACACACATACACATATATA [CACACA_site3298]”, the “gcPBM binding intensity (ln)” value amounted to 10.2.

Turning to “TATATACACATATATACACACACATATATATATATA [CACACA_site9127]”, the “gcPBM binding intensity (ln)” value is 9.79.

As to “TGGATGTTAATATAGTGTACATTTATAAGTCAGTAT [XGTACX_site2949]”, the “gcPBM binding intensity (ln)” value stood at 9.45.

As for “ATATAACAGAAACACACACACATATATATATATTAT [CACACA_site4140]”, the “gcPBM binding intensity (ln)” value came out at 10.2.

As for “AAAAAAAACAAATACACACGCACACCGAAAAAAAAA [CACACA_site803]”, the “gcPBM binding intensity (ln)” value came to 10.

Turning to “AGAATAAAAAGGAACACACACACACCCATATATATA [CACACA_site3590]”, the “gcPBM binding intensity (ln)” value stood at 10.1.

For the sequence “TTGGCATACAGACACACACACACACCCCCACATATA [CACACA_site590]”, the “gcPBM binding intensity (ln)” value stood at 10.1.

Turning to “ACCAAAAAAAAAAAAAAAAAAATATACATATATATA [GTGCAC_negctrl_site582]”, the “gcPBM binding intensity (ln)” value was 9.05.

In the case of “ATTATGCACCAACACACACACACACCCCTAAAAAAT [CACACA_site2568]”, the “gcPBM binding intensity (ln)” value stood at 10.3.

As for “TTATAAAAAAAAATAACACACAGACATAAGAATAAA [CACACA_site9383]”, the “gcPBM binding intensity (ln)” value is 9.95.

Regarding “AAACATTTACTATATTGTACTTAAGATCTTATCGTA [XGTACX_site3919]”, the “gcPBM binding intensity (ln)” value worked out at 9.06.

For the sequence “AACACGCACAGACACACACACAAAAATGATTAAAAA [CACACA_site7195]”, the “gcPBM binding intensity (ln)” value was determined as 9.67.

In the case of “TTATATATAATATATACACACACATGTATATATAAA [CACACA_site8603]”, the “gcPBM binding intensity (ln)” value came to 9.45.

As to “TACACCCATGGACACACACACACGCATAAAAAAAAA [CACACA_site4933]”, the “gcPBM binding intensity (ln)” value came to 9.93.

As for “TATATACATACATATACACACATATATATATATATA [CACACA_site401]”, the “gcPBM binding intensity (ln)” value came out at 9.44.

Regarding “CATATATAAATATATACACACATACATACATACATA [CACACA_site5988]”, the “gcPBM binding intensity (ln)” value is 9.67.

In the case of “TTAAAATGTTGTAACGTGCACATTTTGTGGAAATCA [GTGCAC_site9559]”, the “gcPBM binding intensity (ln)” value was found to be 9.07.

“ATTTTTATACGTTTTTTTTTTTTTTTTTTTTATTTA [CACACA_negctrl_site1142]”: the “gcPBM binding intensity (ln)” value is 9.62.

For the sequence “AAAAAAAAAAAAAAAAAAAAAAATATATATATATAT [XGTACX_negctrl_site33]”, the “gcPBM binding intensity (ln)” value turned out to be 9.26.

For the sequence “AAAAGAATTACTTTCACACATATATATCTGTAAATA [CACACA_site5798]”, the “gcPBM binding intensity (ln)” value turned out to be 9.15.

Turning to “AATAAATATAAAAATGCACACACACTAATAAAAAAA [CACACA_site8201]”, the “gcPBM binding intensity (ln)” value turned out to be 10.2.

In the case of “ATATTGTAAGTAAACACACACACATCTATAGGTATA [CACACA_site6462]”, the “gcPBM binding intensity (ln)” value was determined as 9.96.

For “AATGTACACGCACCCACACACAAACAAATATAAATA [CACACA_site7319]”, the “gcPBM binding intensity (ln)” value stood at 9.81.

For the sequence “AAGGATATAACATACACACACACACCGATATATATA [CACACA_site6136]”, the “gcPBM binding intensity (ln)” value stood at 10.2.

In the case of “TATACGCAGAAACACACACACATACACCCACATACA [CACACA_site1723]”, the “gcPBM binding intensity (ln)” value is 10.

As for “AACAAATACAGACACACACACACACCCAAAAAAAAA [CACACA_site515]”, the “gcPBM binding intensity (ln)” value worked out at 9.99.

As for “TAGTATAATATGAACACACACACACGCACAAAAAAA [CACACA_site7035]”, the “gcPBM binding intensity (ln)” value is 10.1.

For the sequence “ATAGTATACAGACACACACACACACGGATATAAATA [CACACA_site6914]”, the “gcPBM binding intensity (ln)” value was found to be 10.3.

In the case of “CATAGATACATACACGCACACACATATATATATATA [CACACA_site13]”, the “gcPBM binding intensity (ln)” value is 9.87.

As for “AAAAAAAAAAATATCACACACACATAAATATAAACA [CACACA_site7138]”, the “gcPBM binding intensity (ln)” value stood at 10.1.

On to “GGAATATAAATACATACACACATATATATATATATA [CACACA_site4998]”, for which the “gcPBM binding intensity (ln)” value came out at 9.44.

Turning to “TACAATTTATGACACACACACAATAATACCTATATA [CACACA_site6704]”, the “gcPBM binding intensity (ln)” value is 9.95.

As to “AATAGAACTATTACACGTACAGAACATGAATTAGTT [XGTACX_site7518]”, the “gcPBM binding intensity (ln)” value is 9.36.

Turning to “TATATTAAAAAAAAATGTACATATATATAATATATA [XGTACX_site1935]”, the “gcPBM binding intensity (ln)” value turned out to be 9.19.

With “AAAGTTTTAAGAAAATGTACATAAGTATACATATAT [XGTACX_site1293]”, the “gcPBM binding intensity (ln)” value stood at 9.18.

For “ATAAAATTTATATAAGCACACAAATATATATTTATA [CACACA_site9083]”, the “gcPBM binding intensity (ln)” value is 9.29.

With “AAAAAAAAAAAAAAGGTGCATACTTTGAATTAATAT [GTGCAC_site9401]”, the “gcPBM binding intensity (ln)” value came to 9.2.

In the case of “ATTAATATTTAGACTTGTACATATATAATATATGTC [XGTACX_site3766]”, the “gcPBM binding intensity (ln)” value came to 9.2.

As for “AATATACATAACAAGGTGCAAAAAATATTGTTCATA [GTGCAC_site9499]”, the “gcPBM binding intensity (ln)” value is 9.5.

As for “CACATACAGACATACACACATACACATATACGCATA [CACACA_site1745]”, the “gcPBM binding intensity (ln)” value was 9.86.

On to AAAAAAATAACAAAAGTGCATTTTTATGAGTTATCT, for which the “gcPBM binding intensity (ln)” value was determined as 9.2.

On to “TATTTTATTATACCAAGTACAAAATTTAAATATGAA [XGTACX_site5478]”, for which the “gcPBM binding intensity (ln)” value was 8.99.

“AAAATAAAAAGAAAAAGAAAAAAGGGGGGGTAGGGG [CACACA_negctrl_site1048]”: the “gcPBM binding intensity (ln)” value amounted to 10.2.

In the case of “CATACCTATAGACACACACACACACGCACGCACAAA [CACACA_site6374]”, the “gcPBM binding intensity (ln)” value came out at 10.2.

Consider “AAAAAAAAAAAAAATACACACACACCGATATATATA [CACACA_site8142]”, for which the “gcPBM binding intensity (ln)” value is 10.1.

As to “AAAAAAAAAAGACACACACACATATAAATATAAATA [CACACA_site6899]”, the “gcPBM binding intensity (ln)” value is 10.2.

As to “CATACACCCGGACACACACACACACCCATATATAAT [CACACA_site4494]”, the “gcPBM binding intensity (ln)” value came out at 10.3.

Consider “TGGAAAAATAGGCACACACACATATATACATATATA [CACACA_site1297]”, for which the “gcPBM binding intensity (ln)” value turned out to be 10.

Consider “CATAAATACATACATACACACATATATATATATATA [CACACA_site2106]”, for which the “gcPBM binding intensity (ln)” value was found to be 9.5.

Regarding “TAAATATATAAATACACACACACCAAAGCAATAGAT [CACACA_site5605]”, the “gcPBM binding intensity (ln)” value amounted to 10.2.

With “AATATATATAAATAAACACACACAAATATAATAAAA [CACACA_site9176]”, the “gcPBM binding intensity (ln)” value turned out to be 10.2.

In the case of “ATTCATTCATATGTTACACACACACGCCCACATAAA [CACACA_site7513]”, the “gcPBM binding intensity (ln)” value worked out at 10.3.

Turning to “ATATTAACTTTTATTACACACTCTCAACTTTTATTT [CACACA_site6176]”, the “gcPBM binding intensity (ln)” value came out at 9.72.

For “TATATATACAGACACATACACACAAATAAAAAAACA [CACACA_site3413]”, the “gcPBM binding intensity (ln)” value is 10.1.
